# Compound activity: PubChem, National Center for Advancing Translational Sciences (NCATS)
# DRD3 agonist: qHTS of D3 Dopamine Receptor Agonist: qHTS | D3R DiscoveRx beta-arrestin cells, luminescence, 90 min | max activation, % | hit rate 0.58% among 410,000 | AID 652048, 2013; in the data active means max activation above about 30%; further: 0% is about no effect
#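 Agonist mode: compounds and dopamine controls were applied to plated cells for 90 min at 37 degrees C after an overnight attachment at 1500 cells/well. Luminescent read-out followed 30 - 60 minutes at room temperature with DiscoveRx detection reagent.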
# IL1B secr inh: qHTS for Inhibitors of Inflammasome Signaling: IL-1-beta AlphaLISA Primary Screen; THP-1 LPS/ATP IL-1B secretion, AlphaLISA, 16 h; stronger effect = lower value; hit rate 4.7% among 360,000; activity change, % at 57.5 µM; in the data active means activity change below about -50%; inconclusive means mostly about -30% to -49%; further: on the % scale 0 is the no-effect control and ±100 the full control effect
#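 Secreted IL-1B measured by AlphaLISA bead assay after 16 h compound exposure of THP-1 cells; compounds (final up to 57.5 uM) added 1 h before LPS (250 ng/mL) and ATP (1.25 mM) stimulation; lower signal means less secretion.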
# TDP1 cell CPT: qHTS for Inhibitors of human tyrosyl-DNA phosphodiesterase 1 (TDP1): qHTS in cells in presence of CPT; chicken DT40 Tdp1-/-;hTDP1 cells + 20 nM CPT, ATP luminescence, 48 h; Potency, µM (top dose mostly 46.2 µM), for inactives: at the highest dose activity change, negative = growth inhibition, actives largely listed as inhibitors; hit rate 12% among 420,000; further: potency means the concentration at half of the fitted maximal effect; on the % scale 0 is the no-effect control and ±100 the full control effect; nearly all actives have a fitted effect of over 55% in size
#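 Chicken DT40 Tdp1-/- cells stably complemented with human TDP1 were seeded at 400 cells/well in medium containing 20 nM camptothecin, exposed to pin-transferred compounds, and grown at 37 °C for at least 48 hr. Viability was read as ATP luminescence.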
# TDP1 cell noCPT: qHTS for Inhibitors of human tyrosyl-DNA phosphodiesterase 1 (TDP1): qHTS in cells in absence of CPT; Potency, µM (highest dose often 46.2 µM), inactives show at the highest dose activity change, negative = growth inhibition, usual class: inhibitors; hit rate 15% among 420,000; AID 686978, 2013; DT40 Tdp1-/- hTDP1 cells, no CPT, ATP luminescence, 48 h; further: potency means the concentration at half of the fitted maximal effect; on the % scale 0 is the no-effect control and ±100 the full control effect; nearly all actives have a fitted effect of over 55% in size
#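 Growth kinetics read by CellTiter-Glo luminescence after ≥48 hr at 37 °C. Cells: DT40 Tdp1-/- stably carrying human TDP1, 400 per well, compound exposure in the absence of CPT (DMSO vehicle).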
# ClpP mod: qHTS Assay for Activators of ClpP; ATP-dependent Clp protease proteolytic subunit (Bacillus subtilis (strain 168)), P80244; purified B. subtilis ClpP, FRET peptide cleavage, 20 min; Potency, µM (series often up to 57.5 µM), inactives show at the highest dose activity change, negative = active; hit rate 1.9% among 340,000; AID 651965, 2013; active means well fitted falling curve with a large enough effect; inconclusive means small, poorly fitted or top-dose-only effect; inactive means no such curve, though single readings can be large or run the other way; further: potency means the concentration at half of the fitted maximal effect; the source files actives as falling curves though it sought activators and does not explain the sign; nearly all actives have a fitted effect of over 65% in size
#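 Purified B. subtilis ClpP, 10 microg/mL final in Tris/HCl pH8 with KCl, BSA, glycerol and Tween-20, cleaved an Abz/nitrotyrosine-quenched decapeptide. Fluorescence (ex 320, em 430) was read at 0 and 20 min at room temperature. Delta was normalized to 5.8 microM ADEP and DMSO/no-enzyme controls.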
# D3 antag: qHTS of D3 Dopamine Receptor Antagonist: qHTS; hit rate 2.5% among 360,000; D(3) dopamine receptor (Homo sapiens), P35462; D3R cells, DiscoveRx beta-arrestin luminescence, antagonist mode; stronger effect = lower value; max response, negative = inhibition, %; in the data active means max response below about -50%; inconclusive means no clear call, values can overlap the other calls; further: on the % scale 0 is the no-effect control and ±100 the full control effect
#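 Cells expressing the human receptor were seeded at 1500 cells/well, incubated overnight at 37 degrees C in 5% CO2, then exposed to library compounds with dopamine controls for 90 minutes at 37 degrees C before luminescent detection.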
# The depositor's hits bear a star; ? = inconclusive; · = not tested or not shown. In the library only some 21% were active in any assay of this set; here they are far more common. Unless noted, the call rests on the fitted dose curve; in most records, active means well fitted inhibition curve with a large enough effect; inconclusive means small, poorly fitted or top-dose-only effect; inactive means flat fitted curve, though single readings scatter.
SMILES,DRD3 agonist,IL1B secr inh,TDP1 cell CPT,TDP1 cell noCPT,ClpP mod,D3 antag
COc1ccc(CCNC(=O)c2cnc3sc(N4CCCCCC4)nn3c2=O)cc1,-3.4,·,20.6µM*,9.2µM*,3.9%,·
Cc1cccc(NC(N)=S)c1,-6.1,27.3,-22.9%,-17.7%,-0.8%,-20.0
CC(C)=O,-10.2,·,?,?,·,·
C#CC1(O)C=CC2C3CCC4=CC(=O)CCC4C3CCC21CC (stereo unspecified),2.9,-8.1,?,?,-2.5%,0.0
O=[N+]([O-])c1ccc(F)c([N+](=O)[O-])c1,-3.9,·,5.6%,?,·,·
O=C(C1CCC(=O)N1Cc1ccccc1Cl)N1CCC2(CC1)OCCO2 (stereo unspecified),6.2,-0.7,3.5%,0.5%,20.6%,5.0
CCc1ccc(NC(=O)c2ccc(F)c(S(=O)(=O)N3CCC4(CC3)OCCO4)c2)cc1,12.1,·,?,20.6µM*,0.7%,·
Cc1ccccc1-c1nc(CS(=O)CC(=O)N2CCN(c3cc(Cl)ccc3C)CC2)c(C)o1 (stereo unspecified),10.1,·,16.4µM*,13µM*,-4.9%,·
Cc1ccccc1-n1nc(C)c2c1NC(=O)CSC2c1ccccc1C(F)(F)F (stereo unspecified),6.0,·,25.9µM*,?,-2.7%,·
CC(=O)N1CC(=O)Nc2ccc(C)cc2C1c1ccccc1 (stereo unspecified),0.6,39.7,8.7%,15.0%,0.8%,8.7
CCCCn1nnnc1C(C1CC1)N1CCC(n2c(=O)[nH]c3ccccc32)CC1 (stereo unspecified),-9.7,-15.1,?,?,-4.6%,4.4
CCCCCCNc1nc(OC)nc(N2CC3CC(C2)c2cccc(=O)n2C3)n1 (stereo unspecified),1.0,-22.5,?,?,·,14.1
CCCCCCC(=O)N/N=C/c1c(O)n(C(C)CC)c(=S)[nH]c1=O (stereo unspecified),-20.6,220.2,13µM*,9.2µM*,0.0%,?
COc1ccc2[nH]c(C)c(CCNCc3cccnc3)c2c1,-5.5,-4.9,1.4%,9.6%,-7.1%,-18.6
CC(=NCc1ccc2c(c1)OCO2)c1c(O)n(-c2ccccc2)c(=O)[nH]c1=O,0.1,-16.4,-0.5%,8.3%,-0.1%,3.7
CS(=O)(=O)N1CCC2(CCCN(Cc3ccncc3)C2)CC1,·,·,-0.3%,-2.7%,·,·
Cc1ccc(N2C(=O)NC(=O)/C(=C\c3cc(C)n(-c4sc5c(c4C#N)CCCC5)c3C)C2=O)cc1,3.8,-84.4*,?,?,·,15.3
CNCCc1ccc(O)c(O)c1,115.8*,-1.4,8.2µM*,5.17µM*,2.9%,14.7
CC(C)[C@@H]1CN[C@H](C(=O)O)[C@@H]1CC(=O)O,·,·,-1.3%,-16.2%,·,·
O=C(c1cccc2ccccc12)C1CCCN(Cc2ccon2)C1 (stereo unspecified),-31.4,-4.3,?,?,·,-67.7*
CC(=O)OC[C@]12C[C@H](OC(=O)CC(C)C)C(C)=C[C@H]1O[C@H]1[C@H](O)[C@@H](OC(C)=O)[C@@]2(C)[C@]12CO2,·,·,0.0116µM*,0.0092µM*,·,·
c1ccc2sc(C3(NCC4CC4)CCCCC3)cc2c1,·,·,16.4µM*,13µM*,·,·
COc1ccc(CN2Cc3cc(N4CCOCC4)ccc3-n3nncc3C2)cc1,5.4,-21.7,20.6µM*,?,-2.6%,13.1
CC(=O)NCCc1c[nH]c2ccccc12,8.6,5.3,-0.5%,?,-6.2%,-16.3
COc1cc2[nH]c(=O)n(-c3ccccc3)c(=O)c2cc1OC,2.4,-20.6,-10.8%,8.2%,25.1µM*,19.8
SMILES,DRD3 agonist,IL1B secr inh,TDP1 cell CPT,TDP1 cell noCPT,ClpP mod,D3 antag
Cc1ccc(C(=O)c2cn(CC(=O)Nc3ccc(C(C)C)cc3)c3nc(C)ccc3c2=O)cc1,-3.1,·,6.51µM*,6.51µM*,2.0%,·
O=C(CNC(=O)OCc1ccccc1)NCC(=O)Nc1ccc(Br)cc1C(=O)c1ccccc1,2.6,7.7,-3.4%,-20.6%,25.1µM*,8.9
CCOc1ccc(C2(C#N)CC[N+](C)(C)CC2)cc1,-1.7,-11.2,-10.6%,-4.9%,0.6%,-50.7*
CC(=O)CC(c1ccc2c(c1)OCO2)c1c(O)c2ccccc2oc1=O (stereo unspecified),-5.6,-3.5,-21.2%,-20.2%,-2.7%,27.1
Cc1ccc(CN2CCCC(C(=O)c3sccc3C)C2)o1 (stereo unspecified),-24.3,-9.5,3.2%,20.6µM*,·,-51.8*
CC(C)C[C@H]1CNC(=S)N1CC1CCN(CC2CCC(C(C)(C)C)CC2)CC1 (stereo partly specified),-43.7,-21.8,16.4µM*,16.4µM*,1.7%,-62.7*
O=C(/C=C/C=C/c1ccccc1)CC1(O)C(=O)Nc2ccccc21 (stereo unspecified),-8.9,0.0,?,?,·,0.0
NC(=O)Cc1cccc(C(=O)c2ccccc2)c1N,4.4,·,-13.5%,?,·,·
CCCc1[nH][nH]c(=O)c1C(c1ccccc1)C(C#N)C#N (stereo unspecified),0.8,-17.4,?,?,-0.6%,-54.7*
O=c1c2ccccc2nc(/C=C/c2ccccc2O)n1-c1ccc(Br)cc1,2.7,·,?,16.4µM*,-23.0%,·
Cc1ccc(Cl)c2sc(NC(=O)c3ccc(S(=O)(=O)N4CCCC4)cc3)nc12,3.5,·,?,?,-9.1%,·
CN(C)CCn1cnc2ccccc21,16.6,17.4,4.9%,25.1%,0.9%,3.3
NC(N)=N/N=C/c1cn(-c2ccccc2)nc1-c1cccs1,2.8,-98.4*,10.3µM*,10.3µM*,-22.9%,37.4
